Data: the supplement of paper PMC6555819

The sequences below were run on VDR homodimer (NR concentration 270 nM) (assay: PBM binding z-score (relative to random genomic background probes); higher = stronger binding; sequences stand for … in GC…GCGATTGACAGCGTAGAATGAAGG).
In short: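 Binding buffer was PBS pH 7.4 with 2% milk, 0.02% Triton X-100, 1 mM DTT, 0.2 mg/mL BSA and 0.4 mg/ml salmon testes DNA. In it, ligand-free nuclear receptor dimers were incubated 1 h on custom Agilent 4×180K protein-binding microarrays carrying double-stranded probes. Antibodies against each partner (one per run) detected binding, and z-scores were calculated against random background probes after regression normalization of scanned fluorescence.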

Row | Sequence | PBM binding z-score
1 | ACATGTAGGTTATCGGGTCATTCAGTTTGCGCAT | 4.06
2 | CCTACTGAGCCATCAGGTCATTGATATCAACGTT | 2.2
3 | GCTATTAGTTGAAAGGGCCACCGAATGATTCTCG | 0.169
4 | TCTATTTGTTGAAGGGCAACCGACGAGTCCGTTT | 1.92
5 | TGAATGAGGTCATAAGATCAGGGAACGTTGCAAA | 3.77
6 | ATCTCTTGGTAAAGATAGTTCAGTGAATGCAAAT | 0.713
7 | ATCTCTAGGTAGCAAGTTCAGTGAAAGAGAGGAC | 2.36
8 | ATCTCTAGGTAAAAGTCCAGTGAATCCCGAGGAT | 0.187
9 | AGTCAAAGTTCATCTAGGAAACGTAAGATATGCT | 4.34
10 | CCGAGCAGGTTATGGGGCATTCAGGCAACGGTGA | -0.392
11 | CCGACTGGGGCATAAGGTTACCCTAAGCCAGCCC | -0.217
12 | CCTTACAGGTCACTCCAGGTTATAGCATCGGAGT | 2.04
13 | CGAAATAGGTCAAGGACAGTGAATCTCCGCACGC | 0.593
14 | AGAACGAGGCCACGCTGAGTTGATAGCAGAGTAG | 0.389
15 | CCTGCTAGGTCAATGGTAAGCTAAAGCAGCTCGC | -0.274
16 | AGAATAAGGTTATACGTAGATCAGGGAAGAAAGT | 0.657
17 | TCTATTAGTTGAAGGGCAACCGCCGAGTCCGTTT | 1.86
18 | ATATCTAGGTAACCAAGTTCAGTGAATGCCGAAC | 2.63
19 | CAGCCTAGGTCAGGTCCAGTATAGGAGGAACGTT | 0.207
20 | TCGAGTAGGTTACCAATGGGGCATTAAGCTTTCT | -0.636

Row | Sequence | PBM binding z-score
21 | TCTTGTAGATCAACAGGAGGCTAAGAAAGATCGA | -0.893
22 | TTAGCAAGGTGAGCTGAGGTCGTTGATCCAACTC | 2.37
23 | TTTAGCAGGCCAGAGGGTCACTCAAGAGGTACGG | 0.332
24 | AGAACGAGGTTAAGATCAGGGAAACAGAATACAT | 0.771
25 | ATCTCTATGTAAGACTCAGTTCAGTGAAGAACGC | 1.16
26 | CAAACTAGATCACGAAAGGTCAAAGTCGAATGAC | 2.71
27 | ATCTCTTGGTAACCAAGTTCAGTGAATGCCGAAC | 2.57
28 | TCTAGCAGGCCGGAGGGTCACTCAAGAGGTACGG | 0.104
29 | CTACCAAGGTGAACAAGGTCGTTGATTACTATTC | 2.28
30 | CAAACTAGGTCAAGAGTTCAAAGTCCGCTTCCCG | 7.25
31 | GATACATGGTCAAGGCCAGAGTACGCGTATTGAT | 0.0812
32 | AGTCAAAGTTCATCTATGTAACGTAAGATATGCT | 4.62
33 | TTACCAGGGTGAGCTGAGGTCGTTGATCCAACTC | 2.47
34 | ACTAGCAGGCCATGGGTCACTCAAGATTAGTCCG | -0.0856
35 | CCTACTGGGCCACGAAAGGTTATTGATTCAGTGA | 0.238
36 | CCAGATAGGTGAGAAGGTAACTCAGCCTCGATTA | -0.157
37 | CCTAGCAGGCCAGGGTCAATCAAGCATTTCGCTT | 1.07
38 | GCTGCTAGGTCAATTGATGGTCAGCTAAAGCTCG | -0.476
39 | ACTAGCAGGCCAAGGGGCACTCAAGATTAGTCCG | 0.169
40 | GCGCGGAGGACAAGGTCAGAGCTTTGTCCGTAGA | 0.885
